Test results reported in PubChem BioAssay AID2069 (Sanford-Burnham Center for Chemical Genomics, 2009).
The campaign covered roughly 1,200 compounds. About 210 (18%) were called active. A selection follows. Values without a mark were called inactive. No stated cut-off is given here; in the data, active means inhibition above about 30%; inactive means the rest.

Experiment: HTRF signal interference by compounds, confirmation, artefact control for SUMOylation inhibitor project, biochemical, uHTS (AID 2069)
Conditions: HTRF interference counterscreen, fluorescence, at 35 µM, hits give high values

Compound	inhibition
Cc1cc(C)c(S(=O)(=O)/N=C2/C=C(SCC(=O)O)C(=O)c3ccccc32)cc1C	-10.7%
COc1ccc(-c2cc(=O)[nH][nH]2)cc1	2.7%
CCOC(=O)Cn1c2ccc(OC)cc2c2nc3ccccc3nc21	53.6% (active)
Cn1c(=O)n(C)c2cc(S(=O)(=O)NCCO)ccc21	-3.1%
CCCCC[C@H](O)/C=C/[C@@H]1[C@@H](C/C=C\CCCC(=O)OC)[C@@H](O)C[C@H]1O	23.6%
CCOc1ccc(-n2c(SCC(=O)Nc3ccc(CC)cc3)nc3n[nH]c(C)c3c2=N)cc1	23.6%
Cc1ccc(C)c(S(=O)(=O)C(C#N)c2nc3ccccc3nc2N2CCCC2)c1 (centres undefined)	1.8%
Cc1cc2c(NC(=O)Nc3ccccc3)cccc2nn1	-6.1%
O=C(O)c1ccc(/C=N/NC(=O)c2ccc(CN3c4cccc5cccc(c45)S3(=O)=O)cc2)cc1	18.2%
NC(=S)n1[nH]c(-c2ccc([N+](=O)[O-])cc2)c(N=Nc2cccc(Cl)c2)c1=O	10.7%
O=[N+]([O-])c1ccc(C=Nc2cccc3ccccc23)s1	5.6%
CC(C)C(=O)Nc1cccc(C(=O)NCc2ccc3c(c2)OCO3)c1	-4.7%
Nc1nc(-c2ccco2)c(-c2ccco2)s1	-13.2%
S=C(Nc1ccc(Cl)cc1)Nc1cccc2cnccc12	1.3%
CCOc1cc2c(C#N)c(N3CCNCC3)nc(N)c2c(N)n1	47.2% (active)
CCOc1ccc(C(Nc2cccnc2)c2cc(Cl)c3cccnc3c2O)cc1 (centres undefined)	14.3%
COCCCn1c(C(=O)N2CC(C)OC(C)C2)cc2c(=O)n3ccccc3nc21 (centres undefined)	46.4% (active)
Cc1cc(=O)[nH]c(-n2[nH]c(C)cc2=O)n1	-1.85%
Cc1cc(C)cc(NC(=S)Nc2cccc3cnccc23)c1	-5.7%
Nc1ccc2oc(-c3cccs3)nc2c1	37.1% (active)
N#CC(c1nc2ccccc2nc1N1CCCC1)S(=O)(=O)c1cccs1 (centres undefined)	-0.1%
O=C(NNc1cc(N2CCOCC2)nc(N2CCOCC2)n1)c1ccc(Cl)c(Cl)c1	-6.9%
Nc1ccc(N2CCN(CCCCN3C(=O)C4CCCN4C3=O)CC2)cc1 (centres undefined)	-7%
CCOc1cccc2cc(-c3nnc(NCc4ccco4)s3)c(=O)oc12	26.9%
Cc1ccc(S(=O)(=O)c2cc3c(=O)n4ccccc4nc3n(Cc3ccco3)c2=N)cc1C	9.75%

Compound	inhibition
COc1ccc(S(=O)(=O)/N=C2/NC(=O)/C(=C\c3ccco3)S2)cc1	-10.3%
CCc1cccc(NC(=S)Nc2cccc3ccccc23)c1	2.95%
COc1ccccc1CCNC(=O)CSc1ccc(-c2ccco2)nn1	14.2%
CC(=O)Nc1ccc(-c2nc3ccc(NC(C)=O)cc3o2)cc1	40.8% (active)
O=C(Nc1nnc(-c2ccccc2)o1)c1nc2ccccc2s1	11.1%
S=C(Nc1cccc(Cl)c1)Nc1ccc2cn[nH]c2c1	2.35%
Cc1ccc(C)c(-c2nc3ccc(N)cc3[nH]2)c1	57% (active)
Cc1ccc(-n2c(SCC(=O)N/N=C/c3ccccc3C(=O)O)nnc2-c2ccc(Cl)cc2)cc1	5.25%
Cc1cc(/C=C2\SC(=S)NC2=O)c(C)[nH]1	3.5%
Cc1cccc(NC2=C(NCCO)C(=O)c3ccccc3C2=O)c1	-25.1%
CCOc1cc(/C=C2/C(=O)N(c3ccccc3)N=C2C)ccc1OC(=O)c1ccco1	-12.2%
N#Cc1c(-c2ccc(Cl)cc2)cc(-c2cccs2)nc1SCC(=O)O	-4.9%
CC(C)Cn1c(N)c(C(=O)NCC2CCCO2)c2nc3ccccc3nc21 (centres undefined)	34% (active)
NS(=O)(=O)c1ccc(NC2=CC(=O)C(=O)c3ccccc32)cc1	9.2%
COc1ccccc1NC(=O)c1sc2ncn(CC(=O)Nc3ccccc3)c(=O)c2c1C	4.35%
O=C(N/N=C/c1ccc([N+](=O)[O-])o1)c1cc(-c2ccc(-c3ccccc3)cc2)nc2ccccc12	4.6%
CCCCCn1c(NC(=O)c2ccco2)c(S(=O)(=O)c2ccc(C)cc2)c2nc3ccccc3nc21	6.85%
CCc1ccc(NC(=O)C(CC)Sc2nc3cc4c(cc3c(=O)n2Cc2ccco2)OCO4)cc1 (centres undefined)	6.65%
COc1ccc(CNC(=O)c2c(N)n(CCCN3CCOCC3)c3nc4ccccc4nc23)cc1	17.5%
O=[N+]([O-])c1cccc(C=Nc2cccc3ccccc23)c1O	29.6%
CN(C)C=Nc1ccc2nn(-c3ccccc3)nc2c1	58.8% (active)
COc1cc2c(C#N)c(N3CCN(c4ccccc4OC)CC3)nc(N)c2c(N)n1	16.6%
S=c1[nH]nc(-c2cc(-c3ccccc3)n[nH]2)n1/N=C/c1ccc(Br)s1	-6.25%
Fc1ccc(-c2ccnc3nc(N4CCOCC4)nn23)cc1	32.5% (active)
Nc1c(C(=O)Nc2ccc(F)cc2)sc2nc(-c3ccco3)ccc12	47% (active)

Compound	inhibition
O=c1oc(-c2cccs2)nc2sc3c(c12)CCC3	40.5% (active)
Cc1ccc(NC(=O)CN2C(=O)S/C(=C/c3ccc(-c4cc(C(=O)O)ccc4C)o3)C2=O)cc1C	37.2% (active)
CCN(CC)Cc1c(O)ccc2c(=O)c(Oc3ccccc3OC)coc12	42.6% (active)
Cc1ccc(C(=O)Nc2nnc(CC(=O)N/N=C/c3ccc(O)c(O)c3)s2)cc1	-1%
CN(C)c1cccc2c(S(=O)(=O)Nc3ccccn3)cccc12	20%
O=C(Nc1nc(-c2ccccc2)cs1)c1ccccc1NS(=O)(=O)c1ccc(F)cc1	9.2%
Oc1ccccc1N=Cc1c(O)ccc2ccccc12	-5.9%
COc1ccc(Cn2c(C)c(C)c(C#N)c2NC(=O)Nc2ccc(F)cc2)cc1	1.75%
COc1ccc(NC(=O)CN2C(=O)S/C(=C/c3cccn3-c3ccc(C(=O)O)cc3)C2=O)cc1	8%
N=C1S/C(=C\c2ccco2)C(=O)N1c1ccc2c(c1)OCO2	12.6%
CCOc1cccc(CNc2ccc(O)cc2)c1OCc1ccc(Cl)cc1Cl	17.7%
O=c1c(C(c2ccccc2)c2c(O)sc3ccccc3c2=O)c(O)sc2ccccc12	4.95%
N#Cc1sc2nc(-c3ccccc3)cc(-c3ccco3)c2c1N	26.3%
CC1=C(C#N)C(=O)NC(=O)/C1=C\c1ccc(-c2ccc(C)cc2[N+](=O)[O-])o1	-1.55%
CN(C)CCNS(=O)(=O)c1ccc2c3c(cccc13)C(=O)N2	60.6% (active)
O=[N+]([O-])c1ccc2nc(CCCc3nc4ccc([N+](=O)[O-])cc4[nH]3)[nH]c2c1	28.1%
COc1ccc(-c2cc(-c3ccccc3)n3ncnc3n2)cc1	53.7% (active)
O=C(/C=C/c1ccco1)NC(=S)Nc1ccc(O)c(-c2nc3ccccc3s2)c1	9.4%
Cc1c(O)ccc2c(CC(=O)N[C@@H](Cc3ccc(O)cc3)C(=O)O)cc(=O)oc12	39.9% (active)
Cc1c(Br)c(O)c(Br)c2sc(=O)oc12	-25.6%
O=c1[nH]c(Nc2ccc(F)cc2)cc2ccccc12	29.8%
COc1ccc(NC(=O)C(=O)N/N=C\c2ccc(CNC(=O)C(=O)Nc3ccc(C)c(C)c3)o2)c(OC)c1	15.9%
COc1ccc(-n2c(CNc3ccc(C)cc3)nnc2SCC(=O)Nc2nc(-c3ccccc3)cs2)cc1	-1.4%
O=C(CSc1nnc(SCc2ccccc2)s1)N/N=C/C=C\c1ccco1	3.25%
Cc1cc2c(NC(=O)Nc3ccc(C(C)(C)C)cc3)cccc2nn1	18.8%

Compound	inhibition
O=C(CC1CS(=O)(=O)CC1CC(=O)Oc1ccccc1F)Oc1ccccc1F (centres undefined)	5.6%
COc1ccc(CC2S/C(=N/N=C/c3ccccc3O)NC2=O)cc1 (centres undefined)	65.5% (active)
Oc1ccc(NCc2cccc(OCc3ccccc3)c2)cc1	-19.4%
O=C(N/N=C/c1ccc(O)cc1O)C(=O)N/N=C/c1ccc(O)cc1O	63.6% (active)
CC1=Nc2nc(N3CCCCC3)c(C#N)c3c4c(nc(c23)N1)N(c1ccc(C(C)C)cc1)C(=O)C4	15.2%
O=C(O)c1cccc([N+](=O)[O-])c1C(=O)Nc1cccc2ccccc12	-3.8%
COc1ccccc1/C=N/Nc1cc(N(C)C)nc(N(C)C)n1	11.9%
Cc1ccc(NC(=O)CN2C(=O)S/C(=C\c3cc(Cl)c(OCC(=O)O)c(Cl)c3)C2=O)cc1	19.7%
COCCNC(=S)Nc1cccc2cnccc12	4.9%
COc1ccc(-c2cc(C(F)(F)F)n3ncc(C(=O)NCc4ccco4)c3n2)cc1	44.1% (active)
O=C(O)CCCN1C(=O)/C(=C/C=C/c2ccco2)SC1=S	11.7%
COc1ccc2c(C)c(C(=O)NCC(C)O)oc2c1OC (centres undefined)	38% (active)
C=CCn1c(N)c(C(=O)OC(C)(C)C)c2nc3ccccc3nc21	32.7% (active)
COC(=O)c1cccc(-c2ccc(C(c3c(C)[nH][nH]c3=O)c3c(C)[nH][nH]c3=O)o2)c1	-4.3%
O=[N+]([O-])c1cccc(S(=O)(=O)Nc2nc3ccccc3nc2Nc2cccc(S(=O)(=O)N3CCCCC3)c2)c1	-17.1%
CCOC(=O)c1c(CSc2ccccc2)n(C)c2cc(Br)c(OCC(O)CNC(CO)(CO)CO)cc12 (centres undefined)	0.05%
O=[N+]([O-])c1ccc2[nH]c(O)c(N=NC(=S)Nc3cccnc3)c2c1	-5.4%
Cc1ccc(S(=O)(=O)NNC(=O)Nc2cccc3ccccc23)cc1	4.05%
CC1=NN(c2ccc(Cl)cc2)C(=O)C1C(c1cccc(O)c1)c1c(C)[nH]n(-c2ccc(Cl)cc2)c1=O (centres undefined)	-23.6%
O=C(c1csc(Nc2cccc3ccccc23)n1)N1CCCC1	23.1%
Oc1ccc(NC(=S)Nc2ccc(O)cc2)cc1	19.6%
Cc1ccc(NC(=O)CN2C(=O)S/C(=C\c3ccc(-c4cccc(C(=O)O)c4C)o3)C2=O)cc1C	26.3%
Cc1ccc(C(=O)O)cc1-c1ccc(/C=C2\SC(=O)N(CC(=O)Nc3ccc4c(c3)OCO4)C2=O)o1	23.6%
Cc1ccc(NC(=O)Nc2ccno2)cc1	48.2% (active)
